Experimental findings from ChEMBL document CHEMBL3988442, “University of Dundee, Small-Polar-MMV Screening Library” (2021) are described below.

Common to all, as to parameters: scale not given: direction of the effect not stated beside the values
Test [1] deals with Protein translocase subunit SecA (Escherichia coli (strain K12)) (UniProt P10408). Put plainly: Assay to Identify E. coli SecA ATPase Inhibitors. It counts as functional. Particulars: 30 µM.
Test [2] has as its target T1, Ubiquitin-activating enzyme e1, putative (Leishmania donovani (strain BPK282A1)) (UniProt E9BSI1).
T1 sequence (whole entry): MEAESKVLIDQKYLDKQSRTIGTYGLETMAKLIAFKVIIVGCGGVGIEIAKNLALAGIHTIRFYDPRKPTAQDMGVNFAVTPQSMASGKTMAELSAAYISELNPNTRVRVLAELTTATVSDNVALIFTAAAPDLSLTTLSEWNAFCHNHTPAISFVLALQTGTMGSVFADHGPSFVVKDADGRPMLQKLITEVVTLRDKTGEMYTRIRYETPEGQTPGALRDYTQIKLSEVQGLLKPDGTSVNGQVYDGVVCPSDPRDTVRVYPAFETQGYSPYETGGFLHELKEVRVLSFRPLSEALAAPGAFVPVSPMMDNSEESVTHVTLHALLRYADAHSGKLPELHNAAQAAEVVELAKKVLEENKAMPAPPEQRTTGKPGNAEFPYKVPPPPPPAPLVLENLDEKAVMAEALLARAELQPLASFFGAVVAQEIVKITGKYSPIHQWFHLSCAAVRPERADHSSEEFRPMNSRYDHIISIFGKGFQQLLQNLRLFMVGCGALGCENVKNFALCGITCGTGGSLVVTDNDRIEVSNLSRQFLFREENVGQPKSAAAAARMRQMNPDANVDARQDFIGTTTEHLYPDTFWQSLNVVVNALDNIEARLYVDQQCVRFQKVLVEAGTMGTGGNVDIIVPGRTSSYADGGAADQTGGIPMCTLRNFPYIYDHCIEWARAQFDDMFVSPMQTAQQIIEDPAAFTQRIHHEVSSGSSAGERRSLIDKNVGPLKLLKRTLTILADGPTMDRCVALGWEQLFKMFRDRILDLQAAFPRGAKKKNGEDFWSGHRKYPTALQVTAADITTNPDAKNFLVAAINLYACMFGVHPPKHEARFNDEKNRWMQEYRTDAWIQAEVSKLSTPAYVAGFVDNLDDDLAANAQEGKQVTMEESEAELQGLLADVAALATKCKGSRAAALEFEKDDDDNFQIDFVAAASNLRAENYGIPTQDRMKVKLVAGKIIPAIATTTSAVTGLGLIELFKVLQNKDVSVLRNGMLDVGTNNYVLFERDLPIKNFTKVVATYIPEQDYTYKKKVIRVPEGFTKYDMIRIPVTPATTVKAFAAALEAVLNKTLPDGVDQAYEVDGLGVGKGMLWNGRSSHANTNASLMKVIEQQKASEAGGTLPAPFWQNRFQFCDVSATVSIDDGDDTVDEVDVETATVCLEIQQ
Put plainly: Leishmania donovani Ubiquitin Activating Enzyme (LdE1). The format is functional. Conditions: 30 µM.

Test [3] addresses AMP-activated protein kinase, AMPK (Homo sapiens) (UniProt P54646+O43741+P54619+Q9UGJ0+Q9Y478+Q13131+Q9UGI9). Put plainly: AMP-dependent Kinase enzyme assay. An in vitro enzyme assay that detects ADP turnover that is directly proportional to AMPK activity. This uses naive AMPK that is activated during the assay with MK-8722. Particulars: 30 µM. The format is functional.
In test [4] the target is Sialic acid-binding Ig-like lectin 9 (Homo sapiens) (UniProt Q9Y336). Put plainly: Hs-Siglec9 ALPHAscreen SOP 20170721. Particulars: 10 µM. For orientation: Alpha assays give light when donor and acceptor beads are brought close together.
Sequence of Sialic acid-binding Ig-like lectin 9 (Homo sapiens) (Q9Y336 whole entry): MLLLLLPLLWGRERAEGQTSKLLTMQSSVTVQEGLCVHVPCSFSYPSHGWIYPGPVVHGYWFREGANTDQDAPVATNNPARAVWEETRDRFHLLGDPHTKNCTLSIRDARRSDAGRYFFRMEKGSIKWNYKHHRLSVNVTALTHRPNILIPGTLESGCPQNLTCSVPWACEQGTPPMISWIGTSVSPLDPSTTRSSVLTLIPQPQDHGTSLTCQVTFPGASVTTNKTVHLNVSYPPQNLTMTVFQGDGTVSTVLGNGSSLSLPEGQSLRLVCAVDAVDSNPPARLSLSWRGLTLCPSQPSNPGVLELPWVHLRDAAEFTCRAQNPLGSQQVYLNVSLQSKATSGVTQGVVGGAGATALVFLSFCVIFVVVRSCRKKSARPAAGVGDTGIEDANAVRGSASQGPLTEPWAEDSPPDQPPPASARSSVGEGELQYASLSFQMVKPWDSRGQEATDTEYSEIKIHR
A further test concerns Trypanosoma cruzi. Put plainly: Trypanosoma cruzi phosphomannomutase and mannose-1-phosphate guanylyltransferase assay. It counts as functional. Conditions: 10 µM.
Test [5] concerns the target T2, Arginase-2, mitochondrial (Homo sapiens) (UniProt P78540).
T2 sequence (whole entry): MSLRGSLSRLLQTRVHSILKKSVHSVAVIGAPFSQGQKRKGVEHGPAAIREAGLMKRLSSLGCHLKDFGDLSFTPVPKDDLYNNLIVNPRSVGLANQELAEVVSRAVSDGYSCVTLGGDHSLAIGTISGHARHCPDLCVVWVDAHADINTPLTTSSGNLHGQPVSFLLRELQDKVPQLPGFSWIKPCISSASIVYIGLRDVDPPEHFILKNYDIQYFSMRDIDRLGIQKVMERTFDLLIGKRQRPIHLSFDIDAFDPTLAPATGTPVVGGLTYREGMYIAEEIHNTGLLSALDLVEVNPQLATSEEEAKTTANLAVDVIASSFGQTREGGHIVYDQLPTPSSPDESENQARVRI
Put plainly: in vitro enzyme assay to detect the production of urea directly proportional to the activity of Arginase II. Note: in the data most compounds retested in dose-response had high values. It counts as functional. Particulars: 33.3 µM.

Test [6] has as its target T3, Proteasome subunit beta (Trypanosoma cruzi) (UniProt O96673).
T3 sequence (whole entry): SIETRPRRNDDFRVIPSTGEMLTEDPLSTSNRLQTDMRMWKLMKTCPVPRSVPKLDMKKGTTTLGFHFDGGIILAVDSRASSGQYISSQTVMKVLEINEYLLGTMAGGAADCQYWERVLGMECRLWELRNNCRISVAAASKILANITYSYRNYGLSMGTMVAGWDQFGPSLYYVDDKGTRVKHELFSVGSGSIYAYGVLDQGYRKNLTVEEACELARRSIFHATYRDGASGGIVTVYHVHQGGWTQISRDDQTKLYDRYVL
Put plainly: Trypanosoma cruzi proteasome chymotrypsin-like activity (TcProtChymo) assay. Note: in the data most compounds retested in dose-response had high values. It counts as functional. Particulars: 9.37 µM.

The species entered for the next test is Homo sapiens. Put plainly: To identify inhibition of the IFN signalling (Jak-Stat) pathway via expression of an eGFP reporter gene under the control of an IFN-stimulated response element (ISRE) containing MxA promoter. It counts as functional. Particulars: 30 µM.
Test [7] deals with T4, Tyrosyl-tRNA synthetase, putative (Trypanosoma cruzi (strain CL Brener)) (UniProt Q4DSP6).
T4 sequence (whole entry): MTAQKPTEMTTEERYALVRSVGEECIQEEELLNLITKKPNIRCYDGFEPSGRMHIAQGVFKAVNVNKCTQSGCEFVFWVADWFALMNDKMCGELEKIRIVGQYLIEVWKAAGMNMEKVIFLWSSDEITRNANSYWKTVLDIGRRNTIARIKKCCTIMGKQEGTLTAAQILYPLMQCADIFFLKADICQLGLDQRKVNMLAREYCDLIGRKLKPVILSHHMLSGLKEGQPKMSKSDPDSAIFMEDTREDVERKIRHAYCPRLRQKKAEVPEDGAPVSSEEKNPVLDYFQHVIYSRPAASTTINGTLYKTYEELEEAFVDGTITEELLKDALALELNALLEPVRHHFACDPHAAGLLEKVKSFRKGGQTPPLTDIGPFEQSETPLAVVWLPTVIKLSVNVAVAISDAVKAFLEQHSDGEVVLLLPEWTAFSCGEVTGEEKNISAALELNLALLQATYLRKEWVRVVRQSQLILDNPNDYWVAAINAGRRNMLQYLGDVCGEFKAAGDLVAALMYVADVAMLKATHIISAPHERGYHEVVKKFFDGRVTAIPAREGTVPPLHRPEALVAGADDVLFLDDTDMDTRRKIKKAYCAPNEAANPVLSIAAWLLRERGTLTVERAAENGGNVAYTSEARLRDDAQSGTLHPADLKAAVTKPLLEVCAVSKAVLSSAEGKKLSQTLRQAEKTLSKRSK
Put plainly: Trypanosoma cruzi tyrosyl tRNA synthetase (TcYRS) _High Tyrosine SOP. Note: in the data most compounds retested in dose-response had high values. The format is functional. Conditions: 30 µM.

The target of test [8] is T4, Tyrosyl-tRNA synthetase, putative (Trypanosoma cruzi (strain CL Brener)). Put plainly: Trypanosoma cruzi tyrosyl tRNA synthetase (TcYRS) SOP. The format is functional. Conditions: 30 µM.
The target in test [9] is Chromo domain-containing protein 1 (Saccharomyces cerevisiae (strain ATCC 204508 / S288c) (Baker's yeast)) (UniProt P32657). Put plainly: ScCHD-1 Enzyme Inhibition Assay. Note: in the data most compounds retested in dose-response had high values. The format is functional. Conditions: 30 µM.
Sequence of Chromo domain-containing protein 1 (Saccharomyces cerevisiae (strain ATCC 204508 / S288c) (Baker's yeast)) (P32657 whole entry, the tested form may be a part): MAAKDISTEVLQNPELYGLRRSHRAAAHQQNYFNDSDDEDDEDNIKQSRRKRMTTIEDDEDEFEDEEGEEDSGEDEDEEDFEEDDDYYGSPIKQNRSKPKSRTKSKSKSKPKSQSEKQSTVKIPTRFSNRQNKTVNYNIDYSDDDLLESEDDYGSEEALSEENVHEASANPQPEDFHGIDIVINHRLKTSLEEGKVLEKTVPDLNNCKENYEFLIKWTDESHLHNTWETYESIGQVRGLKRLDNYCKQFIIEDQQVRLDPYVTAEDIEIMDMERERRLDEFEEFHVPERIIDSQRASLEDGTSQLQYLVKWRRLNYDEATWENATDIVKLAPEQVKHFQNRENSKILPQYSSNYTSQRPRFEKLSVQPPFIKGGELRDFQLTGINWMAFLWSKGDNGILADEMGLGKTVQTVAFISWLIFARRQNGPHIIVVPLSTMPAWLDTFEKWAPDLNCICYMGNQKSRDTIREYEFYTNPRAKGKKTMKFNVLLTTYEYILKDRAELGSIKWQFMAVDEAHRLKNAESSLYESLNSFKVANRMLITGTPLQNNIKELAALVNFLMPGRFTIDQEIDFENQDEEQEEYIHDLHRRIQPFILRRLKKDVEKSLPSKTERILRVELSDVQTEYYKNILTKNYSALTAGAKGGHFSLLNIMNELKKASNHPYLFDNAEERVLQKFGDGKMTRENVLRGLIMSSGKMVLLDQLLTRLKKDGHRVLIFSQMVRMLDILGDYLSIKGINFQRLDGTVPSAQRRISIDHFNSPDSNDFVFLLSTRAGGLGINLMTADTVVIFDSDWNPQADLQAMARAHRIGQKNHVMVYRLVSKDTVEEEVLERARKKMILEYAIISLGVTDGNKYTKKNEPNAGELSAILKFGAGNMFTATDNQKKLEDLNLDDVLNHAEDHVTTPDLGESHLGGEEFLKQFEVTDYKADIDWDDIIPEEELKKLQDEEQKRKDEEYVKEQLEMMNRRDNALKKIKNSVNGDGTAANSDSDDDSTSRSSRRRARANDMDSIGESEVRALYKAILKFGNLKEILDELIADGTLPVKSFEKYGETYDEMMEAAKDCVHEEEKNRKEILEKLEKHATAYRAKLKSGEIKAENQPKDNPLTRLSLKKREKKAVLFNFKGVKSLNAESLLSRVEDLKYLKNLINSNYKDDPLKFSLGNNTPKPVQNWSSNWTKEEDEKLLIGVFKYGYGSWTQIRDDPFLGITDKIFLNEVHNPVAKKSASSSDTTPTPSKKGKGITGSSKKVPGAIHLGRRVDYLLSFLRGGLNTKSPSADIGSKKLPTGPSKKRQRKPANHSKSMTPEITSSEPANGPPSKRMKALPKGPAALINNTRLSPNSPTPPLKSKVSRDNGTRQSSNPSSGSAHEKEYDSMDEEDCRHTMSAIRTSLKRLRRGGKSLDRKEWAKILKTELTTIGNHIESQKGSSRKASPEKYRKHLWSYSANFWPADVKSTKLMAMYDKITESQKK

For some assays here: Potency and affinity values are given separately.

Sequence of Protein translocase subunit SecA (Escherichia coli (strain K12)) (P10408 whole entry): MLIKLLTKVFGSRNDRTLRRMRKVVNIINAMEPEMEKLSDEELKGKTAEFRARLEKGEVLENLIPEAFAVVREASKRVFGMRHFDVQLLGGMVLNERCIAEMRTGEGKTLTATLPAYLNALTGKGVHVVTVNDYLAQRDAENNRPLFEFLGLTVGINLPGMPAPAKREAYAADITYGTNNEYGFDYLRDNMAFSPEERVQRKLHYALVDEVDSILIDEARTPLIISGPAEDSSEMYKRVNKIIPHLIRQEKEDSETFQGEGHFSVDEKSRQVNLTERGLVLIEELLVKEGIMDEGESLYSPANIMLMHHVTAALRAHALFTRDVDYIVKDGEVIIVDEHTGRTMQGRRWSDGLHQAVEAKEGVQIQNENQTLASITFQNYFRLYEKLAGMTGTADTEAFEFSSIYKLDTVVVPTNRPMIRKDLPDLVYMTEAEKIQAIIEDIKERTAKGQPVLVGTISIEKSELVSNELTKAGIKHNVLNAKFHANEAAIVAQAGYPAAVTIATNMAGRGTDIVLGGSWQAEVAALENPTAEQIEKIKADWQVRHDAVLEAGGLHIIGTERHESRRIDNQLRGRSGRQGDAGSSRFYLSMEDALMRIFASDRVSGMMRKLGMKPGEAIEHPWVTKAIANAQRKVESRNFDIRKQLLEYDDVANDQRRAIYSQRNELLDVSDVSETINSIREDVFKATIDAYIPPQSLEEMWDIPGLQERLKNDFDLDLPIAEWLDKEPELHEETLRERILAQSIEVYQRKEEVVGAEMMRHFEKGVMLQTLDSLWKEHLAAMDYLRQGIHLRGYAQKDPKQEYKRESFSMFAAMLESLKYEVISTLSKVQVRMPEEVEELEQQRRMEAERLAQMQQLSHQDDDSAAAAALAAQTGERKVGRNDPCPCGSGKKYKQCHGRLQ

As to `Cc1cnc2n(c1=O)CC(C(=O)Nc1cccc3cccnc13)CS2` (stereo not given), the Percent Effect in [1] was -3.5%; in [2], -2.74%; in [3], -76.9%; in test [4], -1.76%; in the test with Trypanosoma cruzi it was 5.88%; in [5] it was 0.455%. Moreover, the Percent Effect in test [6] was 8.87%; in the test filed under Homo sapiens, 5.24%; in [7], 1.07%; in [8], 0%; in test [9], -2.86%.
For the compound `Cc1ccc(CNC(=O)CN2CCN(CC(O)C3CC3)CC2)cc1` (stereo not given), the Percent Effect in test [1] is -0.763%; in test [2], 18.2%; in test [3] it was -0.209%; in test [4] it was -0.425%; with Trypanosoma cruzi it was 1.87%; in test [5], 1.94%. In addition, the Percent Effect in [6] was determined as 11.3%; in the test listed under Homo sapiens, 15.5%; in test [7] it was 9.52%; in test [8], 16.7%; in test [9] it was 89.9%.
As for `O=C([C@H]1COC[C@H]2CN(C3CCCC3)C[C@H]21)N1CCCCO1`, the Percent Effect in [1] was -1.86%; in test [2] it was 0%; in test [3], 2.27%; in test [4], 5.11%; in the test with Trypanosoma cruzi, -0.579%; in test [5] it was -51.4%. Besides, the Percent Effect in [6] is 2.39%; in the test listed under Homo sapiens, -22.5%; in test [7], 0%; in test [8], -5%; in test [9], -3.46%.
`Cc1cc(-c2cnc(N3CCCC(C)C3)nc2-c2cccnc2C)on1` (stereo not given): the Percent Effect was -7.33% in test [1]; 1.35% in test [2]; 6.26% in [3]; -5.16% in [4]; -5.93% in the test with Trypanosoma cruzi; -5.34% in test [5]. Also, the Percent Effect in [6] is 8.74%; in the test listed under Homo sapiens, 59.4%; in test [7] it was -8.6%; in test [8], -3.9%; in [9], -22.2%.
`Cc1cnn(CC2CCCN2Cc2cc(=O)n3cccc(C)c3n2)c1` (stereo not given): the Percent Effect in [1] is -6.14%; in test [2], 8.11%; in test [3], -3.73%; in [4], 28.3%; with Trypanosoma cruzi, 6.75%; in test [5] it was 35.5%. Further, the Percent Effect was 17.8% in [6]; -6.92% in the test listed under Homo sapiens; 14% in [7]; 25.9% in test [8]; -5.16% in test [9].
For `CCC1=N[C@@]2(CC[C@@H]3CN(CC(=O)N(C)C)C[C@@H]32)C(=O)N1CC1CC1`, the Percent Effect in [1] is -0.889%; in [2], 6.67%; in test [3] it was 3.24%; in test [4] it was -0.307%; with Trypanosoma cruzi, -6.88%; in test [5] it was -12.2%. Further, the Percent Effect is 17.2% in test [6]; 4.45% in the test listed under Homo sapiens; 0% in [7]; 10.3% in test [8]; -7.25% in [9].
As to `N#Cc1ncn(CCC(=O)Nc2c(Cl)cccc2Cl)n1`, the Percent Effect in test [1] was -1.01%; in test [2], 2.74%; in test [3], -1.08%; in test [4] it was 6.16%; with Trypanosoma cruzi, 1.59%; in test [5] it was -24.8%. Moreover, the Percent Effect in [6] was 19.6%; in the test filed under Homo sapiens, -3.99%; in test [7], 11.5%; in test [8], 21%; in test [9], -3.19%.
In the case of `CN1CCN(C[C@@H]2OC[C@H]3CN(Cc4ccsc4)CC[C@H]32)CC1`, the Percent Effect in test [1] was -2.51%; in test [2], 0%; in [3] it was 1.23%; in [4], -2.48%; in the test with Trypanosoma cruzi it was 6.95%; in test [5] it was -43.2%. In addition, the Percent Effect in test [6] is 5.81%; in the test filed under Homo sapiens, -3.23%; in test [7], 3.12%; in [8] it was 0%; in test [9] it was -4.8%.
In the case of `CCc1n[nH]c(C2CN(C(=O)c3cnc[nH]3)CCO2)n1` (stereo not given), the Percent Effect in test [1] was -4.08%; in [2], 7.79%; in test [3], 7.86%; in test [4], 7.55%; in the test with Trypanosoma cruzi it was 0.686%; in test [5] it was 4.84%. Besides, the Percent Effect in test [6] was 9.62%; in the test filed under Homo sapiens it was 1.28%; in test [7], 2.86%; in test [8], -11.8%; in test [9], -9.8%.
For `COc1ccnc(N2CCN(C(=O)Cc3ccc(C#N)cc3)CC2)n1`, the Percent Effect was -3.03% in [1]; 13% in test [2]; -3.06% in [3]; 0.369% in test [4]; 3.82% in the test with Trypanosoma cruzi; 1.9% in [5]. Further, the Percent Effect in test [6] is 12.7%; in the test listed under Homo sapiens, 7.36%; in [7], 7.62%; in test [8], 23.5%; in test [9] it was -7.06%.
